Experimental data published in PubChem BioAssay.
Entries with a potency or affinity are not part of this list. Calls of active or inactive are those of the source.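 The calls were made as follows: active = primary screen activator hit with a dose response curve and TRPC4 channel activation at any tested dose; inactive = no activation, no dose response, or not a primary hit.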

The compounds below were run against Short transient receptor potential channel 4 (Mus musculus) (UniProt Q9QUQ5) (assay: calcium entry via TRPC4 opening agents – cell-based, HEK293 TRPC4/mu-opioid, Fluo-4 calcium, dose response (AID 434937)). Conditions: HEK293 TRPC4 cells, Fluo-4 calcium fluorescence ratio; series mostly up to 20 µM.
Short transient receptor potential channel 4 (Mus musculus), sequence (Q9QUQ5 whole entry, looked up): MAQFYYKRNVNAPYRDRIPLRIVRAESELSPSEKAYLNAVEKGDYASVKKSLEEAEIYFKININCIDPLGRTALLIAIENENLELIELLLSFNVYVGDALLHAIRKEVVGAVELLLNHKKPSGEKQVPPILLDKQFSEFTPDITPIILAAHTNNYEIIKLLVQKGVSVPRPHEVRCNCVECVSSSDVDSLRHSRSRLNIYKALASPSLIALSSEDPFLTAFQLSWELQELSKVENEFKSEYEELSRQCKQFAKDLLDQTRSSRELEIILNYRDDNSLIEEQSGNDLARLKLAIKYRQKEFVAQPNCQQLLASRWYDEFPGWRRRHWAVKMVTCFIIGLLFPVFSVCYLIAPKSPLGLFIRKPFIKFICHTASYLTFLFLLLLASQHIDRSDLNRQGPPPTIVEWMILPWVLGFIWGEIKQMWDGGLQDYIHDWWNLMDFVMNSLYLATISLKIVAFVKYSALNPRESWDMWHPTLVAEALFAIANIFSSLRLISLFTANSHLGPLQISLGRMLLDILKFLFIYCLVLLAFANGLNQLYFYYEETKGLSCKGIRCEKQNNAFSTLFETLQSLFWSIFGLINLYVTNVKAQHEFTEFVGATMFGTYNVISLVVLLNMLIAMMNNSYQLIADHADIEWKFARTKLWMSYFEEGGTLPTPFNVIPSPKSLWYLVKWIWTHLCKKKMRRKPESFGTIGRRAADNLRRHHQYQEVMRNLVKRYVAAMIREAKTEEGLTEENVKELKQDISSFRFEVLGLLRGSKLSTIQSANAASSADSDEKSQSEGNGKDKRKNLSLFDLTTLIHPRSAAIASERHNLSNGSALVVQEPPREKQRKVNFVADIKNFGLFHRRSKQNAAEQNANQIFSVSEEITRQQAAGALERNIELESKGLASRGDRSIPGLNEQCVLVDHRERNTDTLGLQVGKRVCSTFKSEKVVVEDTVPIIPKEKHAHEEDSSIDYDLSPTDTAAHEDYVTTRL

outcome, inactive:
Cc1cc(OCC(=O)N(C(C)C)C(C)C)cc(C)c1Br, CCCCCCn1c(N2CCN(c3ccccc3)CC2)nc2c1c(=O)n(C)c(=O)n2C, Cc1ccc(-c2nnc(N3CCC(C)CC3)c3ccccc23)cc1C, Cc1cc(C(C)(C)C)c(O)c(C)c1CC1=NCCN1, O=C(NCc1ccccc1)C1=C[C@H](c2ccc(Br)cc2)C[C@H](OCc2ccc(CO)cc2)O1, O=C(Nc1ccccc1)C1=C[C@H](C2CCCCC2)C[C@H](OCc2ccc(CO)cc2)O1, Cc1ccc(S(=O)(=O)N2CCC(N3CCN(C)CC3)CC2)cc1Cl, Cc1cc(OCC(=O)NC2CCCCC2)ccc1Cl, O=[N+]([O-])c1ccc(/C=N/Nc2nc(N3CCCCC3)nc(N3CCCCC3)n2)o1, Cc1cccc(/C=N/NC(=O)c2cccc(Cl)c2)n1, Cc1cccc(Cc2c(C)nc3c(C(=O)NCc4ccco4)cnn3c2C)c1, Cc1ccc(Cn2c(=N)c(C(=O)NC3CCCC3)cc3c(=O)n4ccccc4nc32)cc1, COC(=O)[C@@]12CCCCN1[C@H](c1ccc(-c3cccc(Cl)c3)c(OC)c1)[C@H]1C(=O)N(C)C(=O)[C@H]12, CC1=C(C(=O)NCc2ccccc2)C(c2cc(Br)cc(Br)c2OC(C)C)NC(=O)N1 (stereo not given), CC1Cc2ccccc2N1C(=O)CSc1nc2c(c(=O)n(C)c(=O)n2C)n1Cc1ccc(F)cc1 (stereo not given), O=C1C(Cl)=C(Nc2cccc(O)c2)C(=O)N1Cc1ccccc1, O=C(NCc1ccccc1)C1=C[C@H](c2ccc(C(F)(F)F)cc2)C[C@H](OCc2ccc(CO)cc2)O1, CN(C)CCNc1ccc(Cl)cc1[N+](=O)[O-], CCn1c(O)c(N=NC(=O)c2cccc(S(=O)(=O)N3CCCCC3)c2)c2ccccc21, COc1ccc(Cl)cc1C(=O)NCCN(C)C, Cc1ccc(/C=N/NC(=O)NC2CCCCC2)o1, O=C(Nc1cccc(Cl)c1)c1cnn2cccnc12, O=C(c1cccc([N+](=O)[O-])c1)N1CCCC(C(=O)N2CCCCCC2)C1 (stereo not given), CCOc1ccc(-n2c(SCC(=O)O)nc3sc4c(c3c2=O)CCCC4)cc1, Cc1cc(-c2ccc(C)c(S(=O)(=O)N3CCN(C(=O)c4ccco4)CC3)c2)on1, Cc1cccc(/C=N/NC(=O)c2cc(Br)ccc2O)n1, C1CCN(c2nc(N3CCCC3)nc(N3CCNCC3)n2)C1, CNc1nc(N2CCc3ccccc32)ncc1F, Cc1cccc(Cn2c(N3CCN(c4ccccc4)CC3)nc3c2c(=O)n(C)c(=O)n3C)c1, O=C(Nc1cccc(Cl)c1)N1CCN(C/C=C/c2ccccc2)CC1
